Results filed as inconclusive are left out. Where a call stands in place of a potency, no number is given. Activity calls are given as the source filed them. Calls come from the whole dose curve; as a rule, active = well fitted inhibition curve with a large enough effect; inconclusive = small, poorly fitted or top-dose-only effect; inactive = no such curve, though single readings can be large or run the other way.
Legend:
[1] = tested on: Zika virus NS2B-NS3 protease (unlinked complex); test: Primary screen GU Rhodamine qHTS for Zika virus inhibitors: Unlinked NS2B-NS3 protease assay (AID 1347159); note: nearly all actives have a fitted effect of over 60% in size
Procedure, shortened: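 Compounds, tested up to 114 microM, were incubated for 15 minutes with 25 nM unlinked NS2B-NS3 protease at pH 8.0. Cleavage of 1.5 microM Rhodamine110 substrate was then followed by fluorescence for 15 minutes.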

[2] = tested on: Zika virus NS2B-NS3 protease (linked construct); test: Primary screen NINDS Rhodamine qHTS for Zika virus inhibitors (AID 1347160); note: nearly all actives have a fitted effect of over 55% in size
Procedure, shortened: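 Percent inhibition, normalized to uninhibited and enzyme-free controls, is fitted to a 4-parameter Hill equation. Fluorescence change comes from a 15-min cleavage of 1.5 microM bis-peptide Rhodamine110 substrate by 25 nM linked NS2B-NS3 at room temperature.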

Compound: O=C(Nc1nc2ccccc2n1CCc1ccccc1)c1ccccc1
- Potency [1]: inactive
- Potency [2]: inactive

Compound: C=CC(=O)Nc1cccc(Nc2nc(Nc3ccc(N4CCN(C(C)=O)CC4)cc3OC)ncc2C(F)(F)F)c1
- Potency [1]: inactive
- Potency [2]: inactive

Compound: O=C(O)COCCN1CCN([C@H](c2ccccc2)c2ccc(Cl)cc2)CC1
- Potency [1]: inactive
- Potency [2]: inactive

Compound: CCc1c(C)nc2c(-c3cnn(-c4cc(CO)ccn4)c3)c[nH]n2c1=O
- Potency [1]: inactive
- Potency [2]: inactive

Compound: CC1=CC(=O)C2C(C)(C)CCC[C@]2(C)[C@H]1CO (some centres undefined)
- Potency [1]: inactive
- Potency [2]: inactive

Compound: Cc1cc2c(F)c(Oc3ncnn4cc(OCC(C)O)c(C)c34)ccc2[nH]1 (centres undefined)
- Potency [1]: inactive
- Potency [2]: inactive

Compound: C/C=C(\C)C(=O)OCC1OC(OC2OC(COC(=O)/C(C)=C/C)C(OC3OC(CO)C(OC(=O)/C(C)=C/C)C(OC(=O)/C(C)=C/C)C3O)C(O)C2O)C(O)C(O)C1OC1OC(CO)C(OC(=O)/C(C)=C/C)C(OC(=O)/C(C)=C/C)C1O (centres undefined)
- Potency [1]: inactive
- Potency [2]: inactive

Reference: PubChem BioAssay (NCATS)
